ATXN2 expr inh: inhibitors of ATXN2 expression; HEK-293 ATXN2-luciferase reporter, luminescence, 24 h; Potency, µM (top dose mostly 57 µM), without a hit: at the highest dose activity change, negative = inhibition, usual class: inhibitors; 0.72% of 360,000 active; AID 1745845; note: % is set by controls: 0 for no effect and ±100 for the full control effect; nearly all actives have a fitted effect of over 55% in size
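ATXN2-luciferase reporter cells (luciferase flanked by upstream and downstream ATXN2 gene portions) were treated 24 h at 37 °C with compounds at up to 57 uM. SteadyGlo luminescence gave expression; GF-AFC fluorescence gave viability.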
S2 tox: reduces viability in counter-screen for ATXN expression inhibitors | S2 cells (HEK-293 line with an ATXN2-luciferase reporter) viability, CellTiter-Fluor protease fluorescence, 24 h | Potency, µM (titrated, usually from 56.7 µM), most hits filed as cytotoxic | 0.49% of 400,000 active; note: nearly all actives have a fitted effect of over 40% in size
HepG2 tox-1: kills HepG2 cells in TGF-b inhibitor counter-screen | AID 588856 | 0.76% of 410,000 active | Potency, µM (series often up to 46.1 µM), without a hit: top-dose activity change, negative = cytotoxicity, hits mostly cytotoxic | HepG2 CAGA-GFP viability, ATP luminescence, 18 h
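CellTiter-Glo luminescence gave cytotoxicity after 18 hours at 37 degrees C. The cells were HepG2 CAGA-GFP in 1% FBS DMEM, stimulated with 500 pg/mL TGF-beta after compound addition. %Activity was normalised to no-cell wells (complete cell-killing) and DMSO (no toxicity), and curves were fitted and classified.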
TGFb SMAD3 inh: TGF-b pathway inhibition; 1.2% of 410,000 active; Potency, µM (series often up to 46.1 µM), for the others: top-dose activity, negative = inhibition, hits mostly inhibitors; HepG2 CAGA-GFP TGF-b/SMAD3 reporter, GFP fluorescence, 18 h; TGF-beta stimulated, 500 pg/mL final; AID 588855; note: % is set by controls: 0 for no effect and ±100 for the full control effect; nearly all actives have a fitted effect of over 65% in size
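HEPG2 CAGA-GFP, 1000 cells/well; 2 h settle, 37 C; cpd via pin tool; TGF-b 500 pg/mL final; 18 h, 37 C; GFP imaging ex488/em500-530; %Activity normalised to -TGF-b and +DMSO controls; CRC fit, curve class.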
Nrf2 block: Nrf2 pathway inhibition; 2.1% of 360,000 active; AID 504444; A549 ARE-Fluc reporter, luciferase luminescence, 18-24 h; Potency, µM (highest dose often 46 µM), for the others: at the highest dose activity change, negative = inhibition, hits mostly inhibitors; note: % is set by controls: 0 for no effect and ±100 for the full control effect; nearly all actives have a fitted effect of over 60% in size
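Nrf2 activity is the BugLite luminescence, read 15 min after reagent at room temperature, following CellTiter-Fluor cytotoxicity readout (30 min, 37C). Compound titrations were applied for 18-24 h to 5000 A549 ARE_Fluc cells/well in 5% FBS OPTI-MEM.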
A549 tox: kills or reduces viability of A549 cells in Nrf2 counter-screen; A549 ARE-Fluc cells, CellTiter-Fluor viability, 18-24 h; Potency, µM (series often up to 46 µM), inactives show at the top dose activity change, negative = cytotoxicity, hits mostly inhibitors; 0.16% of 390,000 active; note: % is set by controls: 0 for no effect and ±100 for the full control effect
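A549 ARE_Fluc cells in 5% FBS OPTI-MEM were exposed to compounds in concentration-response for 18-24 h at 37 deg C. Viability was read by CellTiter-Fluor fluorescence (Ex 405/Em 525) after 30 min, before the luciferase read.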
TGFb confirm: TGF-b pathway inhibition, cherry-pick retest. shares compounds with TGFb SMAD3 inh. AID 720534. Potency, µM (top dose mostly 46.1 µM), for inactives: top-dose activity, negative = inhibition, usual class: inhibitors. HepG2 CAGA-GFP TGF-b reporter, GFP fluorescence, 18 h; cells stimulated with TGF-beta, 500 pg/mL. 63% of 1,600 active; note: % is set by controls: 0 for no effect and ±100 for the full control effect; nearly all actives have a fitted effect of over 65% in size
HepG2 tox-2: toxic to HepG2 cells in TGF-b counterscreen | shares compounds with TGFb SMAD3 inh | HepG2 CAGA-GFP viability, ATP luminescence, 18 h; cells stimulated with TGF-beta, 500 pg/mL | Potency, µM (series often up to 46.1 µM), inactives show at the highest dose activity, negative = cytotoxicity, usual class: inhibitors | 27% of 1,600 active; note: % is set by controls: 0 for no effect and ±100 for the full control effect; nearly all actives have a fitted effect of over 70% in size
TGFb CCL64 inh: TGF-b inhibition, CCL64 orthogonal assay; shares compounds with TGFb SMAD3 inh; CCL64 CAGA-GFP reporter, TGF-b stimulated, GFP fluorescence, 18 h; Potency, µM (doses to about 46.1 µM), for inactives: at the top dose activity, negative = inhibition, actives largely listed as inhibitors; 41% of 1,600 active; note: nearly all actives have a fitted effect of over 65% in size
COP TGFb inh: TGF-b inhibition validated with COP promoter; shares compounds with TGFb SMAD3 inh; 3% of 1,600 active; HepG2 COP-GFP TGF-b reporter, GFP fluorescence, 18 h; cells stimulated by added recombinant TGF-beta; Potency, µM (top dose mostly 46.1 µM), without a hit: at the highest dose activity, negative = inhibition, usual class: inhibitors; AID 720537; note: nearly all actives have a fitted effect of over 70% in size
Active calls of the source: *; i = inactive; u = inconclusive; x = not tested or not shown; [ ] = dose if it differs, or a comment. Hits are enriched below; roughly 3.8% of the tested compounds scored in any of these assays. Calls come from the whole dose curve; as a rule, active = well fitted curve in the direction sought with a large enough effect; inconclusive = small, poorly fitted or top-dose-only effect, or another doubt; inactive = no such curve, though single readings can be large; an effect the other way counts as inactive or inconclusive. Potency is the fitted concentration of half-maximal effect.

SMILES | ATXN2 expr inh | S2 tox | HepG2 tox-1 | TGFb SMAD3 inh | Nrf2 block | A549 tox | TGFb confirm | HepG2 tox-2 | TGFb CCL64 inh | COP TGFb inh
O=C1C(F)=CC(COC(c2ccccc2)(c2ccccc2)c2ccccc2)OC1n1cc(F)c(=O)[nH]c1=O (stereo not given) | 3.4µM* | 3µM* | -60% | 5µM* | u | -16% | 2.9µM* | 8.2µM* | 2.3µM* | u
Cc1ccc(CNC(=O)CN(c2ccc(C)cc2)S(=O)(=O)c2c(C)n[nH]c2C)cc1 | 0% | i | 1% | 1% | -5% | 6% | x | x | x | x
CCOc1ccccc1CN1CCCC(c2nc(C)ncc2-c2ccc(F)cc2)C1 (stereo not given) | x | i | x | x | x | x | x | x | x | x
COc1ccc2cc([C@H](C)C(=O)N(C)Cc3ccccc3N3CCCC3)ccc2c1 | -23% | i | -30% | 10µM* | -27% | 19% | 8.2µM* | u | u | 34%
O=C1NC[C@H](c2ccccc2)OC(=O)[C@@H](Cc2ccc(F)cc2)C/C=C\C[C@H]1CC(=O)N(CCO)Cc1ccccc1 | -20% | u | -116% | u | u | u | x | x | x | x
OC1(c2ccc(Cl)cc2)CCN(Cc2cn[nH]c2-c2ccc(F)cc2)CC1 | -29% | i | -32% | 4µM* | -23% | -3% | u | u | 26µM* | 70%
N#CN1CCC(NS(=O)(=O)c2ccc(C(F)(F)F)cc2)CC1 | -6% | i | -15% | -6% | 2% | u | x | x | x | x
CC(C)C[C@@H](CN1CCC[C@@H]1CN1C(=S)NC[C@@H]1Cc1ccc(O)cc1)N1C[C@H](Cc2ccc(O)cc2)N(CC2CCCCCC2)C1=S | u | u | -89% | 4.5µM* | x | x | 18µM* | 18µM* | 8.2µM* | 49%
CCOC(=O)C1CCN(c2ncnc3c2cnn3-c2ccccc2)CC1 | 9% | u | -12% | -10% | -11% | -4% | x | x | x | x
CC1Sc2ccc(S(=O)(=O)N3CCN(c4cccc(Cl)c4)CC3)cc2NC1=O (stereo not given) | x | i | -19% | u | -6% | -3% | x | x | x | x
CCc1nc2ccccc2c(C(=O)OCC(=O)Nc2cccc(S(=O)(=O)NC3=NCCCCC3)c2)c1C | 22µM* | u | -22% | 11µM* | 16µM* | -25% | 7.3µM* | u | u | 21%
O=C(OCc1ccccc1)N(CCCCN(CCCNCc1ccccc1)C(=O)OCc1ccccc1)CCCNCc1ccccc1 | u | u | 5.6µM* | 5µM* | u | u | 13µM* | 8.2µM* | u | u
Cc1cc(Cl)n2c(nc3ccccc32)c1C#N | u | x | -101% | 1.8µM* | u | u | 1.2µM* | 5.2µM* | 1.5µM* | 26µM*
Cn1c(NCCN2CCCC2)nc2cc(-c3ccccc3)sc2c1=O | u | i | -7% | 26% | x | x | x | x | x | x
COc1ccc(C(=O)/C(C#N)=N/Nc2ccccc2[N+](=O)[O-])cc1 | -9% | u | -18% | 1.1µM* | -9% | 1% | 10µM* | u | u | 1%
Cc1ccc(NC(=O)COC(=O)C2(c3ccc(Cl)cc3)CCCC2)cc1 | u | u | -41% | 10µM* | -21% | -2% | u | u | u | 29%
Cc1ccc(S(=O)(=O)N(CC(=O)Nc2ccc(Cl)c([N+](=O)[O-])c2)C2CCCCC2)cc1 | 2% | i | -14% | 10µM* | u | -16% | u | -23% | u | 28%
CCN1CCN(C(=O)c2ccc3c(c2)N(Cc2ccccc2F)C(=O)c2ccccc2S3=O)CC1 (stereo not given) | 4% | u | -15% | 0% | -4% | -6% | x | x | x | x
Cc1cc2c(cc3c(SCc4cccc(F)c4)nnc(C)n32)o1 | x | x | -35% | x | 14% | 0% | x | x | x | x
Cc1cc(C)cc(N2C(=O)C=CC2=O)c1 | u | x | -82% | u | u | -4% | x | x | x | x
Cc1ccc(NC(=O)C(CC(C)C)NS(=O)(=O)c2ccc3c(c2)oc(=O)n3C)c(C)c1 (stereo not given) | -19% | i | 13% | 13% | 15% | -10% | x | x | x | x
CCc1c(C)nc2ncnn2c1N1CCCC(C(=O)Nc2cc(F)ccc2C)C1 (stereo not given) | -7% | i | -1% | 9% | x | -1% | x | x | x | x
O=C(NNc1ccccc1F)c1sccc1Cl | x | x | x | x | 2% | -1% | x | x | x | x
COc1ccc([C@H]2/C=C\CN(Cc3ccc(N(C)C)cc3)[C@@H](C)C(=O)N2Cc2ccc(F)cc2)cc1 | -20% | i | -28% | 7% | 8% | 3% | x | x | x | x
COc1cc(OC)c(OC)cc1CNc1cc(C)ccc1OC | -30% | i | -22% | u | u | -6%[1.84 µM] | 6.5µM* | -14% | -17% | 0%
CCn1cc(S(=O)(=O)Nc2ncccn2)cn1 | 4% | i | 15% | 0% | 9% | -2% | x | x | x | x
COc1ccc(/C(C)=N/Nc2nc3ccccc3nc2C)cc1 | -21% | i | -41% | 7.9µM* | u | 2% | u | -1% | -13% | 12%
Cc1cc(O)c(Sc2ncn[nH]2)cc1NS(=O)(=O)c1ccc(Cl)cc1 | -4% | i | -3% | -8% | 6% | 0% | x | x | x | x
CC(C)C[C@@H]1O[C@H](CCc2ccccc2)Cc2[nH]c(=S)[nH]c(=O)c21 | -14% | u | x | x | x | x | x | x | x | x
O=S(=O)(Nc1cc(Sc2ncn[nH]2)c(O)c2ccccc12)c1ccccc1 | u | u | 3.5µM* | 2.5µM* | u | u | 7.3µM* | u | 5.8µM* | u

Screening data from PubChem.
